Screening data deposited in PubChem by several laboratories.
The list is not random: actives were taken first. Their share in the collection is about 0.63%.
Cdc25B inh: inhibitors of Cdc25B phosphatase catalytic domain, primary screen, biochemical, OMFP fluorescence | AID 368, 2006 | inhibition, %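 (compounds tested at 10 µM final in the well)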 | M-phase inducer phosphatase 2 (Homo sapiens), P30305 | 65,000 tested, 0.1% active | recombinant Cdc25B, OMFP fluorescence Ex485/Em525; in the data active = inhibition above about 50%
Target sequence (P30305 whole entry, looked up, the tested form may be a part): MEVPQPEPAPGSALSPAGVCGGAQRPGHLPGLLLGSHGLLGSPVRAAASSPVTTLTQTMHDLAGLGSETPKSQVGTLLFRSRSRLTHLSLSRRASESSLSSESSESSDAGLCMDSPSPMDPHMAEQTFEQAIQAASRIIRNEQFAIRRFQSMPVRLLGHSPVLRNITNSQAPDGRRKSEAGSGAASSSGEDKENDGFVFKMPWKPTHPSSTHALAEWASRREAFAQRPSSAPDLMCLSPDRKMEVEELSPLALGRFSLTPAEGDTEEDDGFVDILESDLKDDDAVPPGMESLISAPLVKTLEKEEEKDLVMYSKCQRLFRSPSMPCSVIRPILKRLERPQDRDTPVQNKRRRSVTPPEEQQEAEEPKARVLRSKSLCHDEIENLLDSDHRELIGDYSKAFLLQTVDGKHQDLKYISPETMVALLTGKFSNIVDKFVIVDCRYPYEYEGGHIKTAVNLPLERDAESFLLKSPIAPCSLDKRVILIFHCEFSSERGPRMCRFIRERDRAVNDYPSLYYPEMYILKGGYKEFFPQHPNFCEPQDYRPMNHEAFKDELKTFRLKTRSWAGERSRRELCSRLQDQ
FXIa inh mix: FXIa protease inhibitors in compound pools, primary screen, biochemical, 10-compound mixtures. Coagulation factor XI (Homo sapiens), P03951. purified FXIa, fluorogenic substrate, pooled mixtures. inhibition, % at 5 µM. 62,000 tested, 0.19% active;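 also: each value is inhibition by a whole ten-compound pool holding the compound; 0% = enzyme with no mixture and 100% = wells lacking enzyme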
PTPN22 inh 2: PTPN22 phosphatase inhibitors, primary screen, biochemical, DiFMUP fluorescence, 2 µM; AID 640, 2007; recombinant LYP catalytic domain; 96,000 tested, 0.21% active; inhibition, % at 2 µM; Tyrosine-protein phosphatase non-receptor type 22 (Homo sapiens), Q9Y2R2;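 active = inhibition at 2 µM at or above a set limit, the screen mean plus 3 SD, cut at about 24% in these data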;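 also: 0% = DMSO with enzyme and 100% = enzyme fully blocked by orthovanadate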
DUSP1 inh: MKP-1 phosphatase inhibitors, primary screen, biochemical, in vitro; Dual specificity protein phosphatase 1 (Homo sapiens), P28562; recombinant MKP-1, OMFP hydrolysis fluorescence; inhibition, %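 (compounds tested at a single concentration somewhere between 10 and 100 µM)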; 65,000 tested, 0.15% active;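 active = inhibition above about 50%, limit read from the data; inconclusive = inhibition over screen mean plus 3 SD, below that limit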;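 also: 0% = DMSO max control wells and 100% = wells with enzyme stopped by NaOH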
FXIIa inh mix: human factor XIIa inhibitors, primary screen, biochemical, pooled compound mixtures, fluorogenic substrate; Coagulation factor XII (Homo sapiens), P00748; purified FXIIa; inhibition, % at 5 µM; 62,000 tested, 0.2% active;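 also: 0% = enzyme without compound and 100% = no enzyme blank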
LYP act: LYP phosphatase activators, primary screen, biochemical, DiFMUP fluorescence, 2 µM | activation, % at 2 µM | recombinant LYP; 0 = plate median, 100 = signal doubled | 96,000 tested, 0.11% active | Tyrosine-protein phosphatase non-receptor type 22 (Homo sapiens), Q9Y2R2;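 active = activation at 2 µM above a set limit, the mean plus 5 SD, cut at about 37% in these data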
Redox 05 DTT: redox cycling H2O2 generation, 0.5 mM DTT, dose response, artefact control, biochemical, Cdc25B catalytic domain. shares compounds with Cdc25B inh. cell-free redox cycling H2O2 generation. 30 tested, 50% active. EC50, µM; in the data active = EC50 below about 30 µM
Redox H2O2 1DTT: redox cycling H2O2 generation, 1 mM DTT, dose response, artefact control, biochemical, 1.0 mM DTT, Cdc25B catalytic domain | AID 683, 2007 | shares compounds with Cdc25B inh | EC50, µM | cell-free redox cycling H2O2 generation | 30 tested, under 10 active; in the data active = EC50 below about 50 µM
Redox cycler: redox cycling hydrogen peroxide production, dose response, artefact control, biochemical, probe assessment; Redox cycling H2O2 generation, DTT, phenol red/HRP; 60 tested, under 10 active; AID 672, 2007; EC50, µM; shares compounds with DUSP1 inh; call rule not given here
Starred values were filed as active, the others as inactive; u = inconclusive; x = no result given. Rule as the data show it, unless noted: active = inhibition above about 20% (passing the limit was not always enough); inactive = the rest.

SMILES	Cdc25B inh	FXIa inh mix	PTPN22 inh 2	DUSP1 inh	FXIIa inh mix	LYP act	others
Cc1ccc(/C=C/c2ccc(=O)n(Cc3ccccc3Cl)n2)cc1	x	x	11.4	x	x	-9.3
CC1CCN(c2nc3c(c(=O)[nH]c(=O)n3C)n2CCSc2ncccn2)CC1	-4.2	8.7	x	-3.8	-17.2	x
CCOC(=O)c1c(-c2ccccc2)oc2cc(CN(C)C)c(O)c(CN(C)C)c12	x	x	-9.6	x	x	10.3
Cc1cccc(NC(=O)c2cc(NC(=O)C3CCCCC3C(=O)O)ccc2N2CCCCC2)c1 (stereo unspecified)	10.4	2.7	x	65.2*	4.2	x	Redox cycler=>50
Nc1c(N2CCOCC2)cc(Cl)c2nonc12	-4.8	2.4	-4.8	-14.5	11.1	4.2
O=C(c1cccs1)c1no[n+]([O-])c1C(=O)c1cccs1	11.0	2.1	91.5*	91.2*	18.8	-91.3	Redox cycler=>50
CCN(CC)c1ccc(N2C(=O)/C(=C/c3cccnc3)SC2=S)cc1	x	x	-2.1	x	x	4.6
Cn1c(Cl)c(C(=O)Nc2ccc(Cl)cc2)c2ccccc21	x	x	0.6	x	x	3.5
COc1ccc(C2C(C#N)=C(N)N(c3sc4c(c3C#N)CCCC4)C3=C2C(=O)CC(C)(C)C3)cc1 (stereo unspecified)	x	x	0.8	x	x	-2.2
Cc1cccc(-n2c(CNC(=O)c3ccc(S(=O)(=O)N4CCCC4)cc3)n[nH]c2=S)c1	-13.7	1.0	-4.2	17.7	16.0	2.8
Cc1cc(C)nc(-n2nc(C)cc2NC(=O)CNCc2ccccc2)n1	x	x	1.6	x	x	-2.1
O=C(Nc1ccc(-n2cnnn2)cc1)C1CCC1	8.7	7.1	8.1	0.8	20.2*	-10.0
Cc1c(=O)n(OCc2ccccn2)c2ccccc2[n+]1[O-]	2.6	14.0	-7.0	1.7	4.2	7.6
O=C(Nc1ccc2nc(-c3ccco3)c(-c3ccco3)nc2c1)N1CCCCCC1	51.0*	0.7	x	50.8*	3.2	x	Redox 05 DTT=>50;Redox H2O2 1DTT=>50;Redox cycler=>50
Cn1c(-c2ccc(C=O)s2)nc2c3ccccc3c3ccccc3c21	x	x	17.7	x	x	-16.3
COc1ccc(Br)cc1/C=c1\sc2nc(-c3ccco3)nn2c1=O	61.3*	-1.1	x	58.2*	10.1	x	Redox 05 DTT=>50;Redox H2O2 1DTT=>50;Redox cycler=>50
CC(NC(=O)c1ccccc1NC(=O)c1ccco1)c1ccccc1 (stereo unspecified)	-9.6	23.6*	-2.1	-0.5	6.8	3.3
Cc1onc(-c2c(Cl)cccc2Cl)c1C(=O)N1CCc2ccccc2C1	x	x	9.7	x	x	-8.1
COc1ccc(-n2c(NC(=O)c3ccco3)c(C#N)c3nc4ccccc4nc32)cc1	6.1	2.8	-0.6	24.0	0.2	1.0	Redox cycler=>50
CCCNC(=O)c1noc2c1CCc1ccccc1-2	2.7	9.6	2.0	-9.0	1.5	-4.3
CCn1c(=O)cc(SCC(=O)N2CCN(Cc3ccc4c(c3)OCO4)CC2)c2ccccc21	-14.0	3.5	-1.7	56.4*	1.3	-0.6
CCOC(=O)c1cc(NC(=O)N(C(C)C)C(C)C)c(C)nc1C	x	x	-4.6	x	x	2.0
Cc1ccccc1Nc1cc2ccccc2c(=O)[nH]1	80.9*	6.8	x	7.5	2.6	x	Redox 05 DTT=>50;Redox H2O2 1DTT=>50
CCCCCC#CCC#CCC#CCC#CCCCC(=O)O	20.2	5.7	x	29.4	7.0	x	Redox cycler=>50
O=C(Nc1ccc(-c2nc3ccc(NC(=O)c4cccs4)cc3[nH]2)cc1)c1cccs1	x	x	28.8*	x	x	-31.5
SMILES	Cdc25B inh	FXIa inh mix	PTPN22 inh 2	DUSP1 inh	FXIIa inh mix	LYP act	others
COC(=O)c1ccc2c(=O)n(CCC3=CCCCC3)c(SCC(=O)N3CCCC3)nc2c1	-9.6	-34.7	x	9.0	1.9	x
COc1ccccc1NC(=O)CSc1nnc(COc2ccc(Cl)cc2)n1Cc1ccco1	-3.6	0.9	-7.7	13.6	16.7	4.9
CC/C(=N\NC(=O)c1ccc(-c2ccccc2)cc1)C12CC3CC(CC(C3)C1)C2	x	x	11.9	x	x	-14.1
Cc1ccc2c(c1C)NC(C(=O)O)C1CC=CC21 (stereo unspecified)	52.6*	-19.0	x	u	11.3	x	Redox 05 DTT=>50;Redox H2O2 1DTT=>50
O=[N+]([O-])c1ccc(/C=N/n2c(COc3ccccc3)n[nH]c2=S)cc1	x	x	21.3	x	x	-19.0
CCOC(=O)c1sc2nc(SCC#N)n(CC3CCCO3)c(=O)c2c1C (stereo unspecified)	-17.5	22.5*	x	27.1	7.3	x
Cc1ccc(/C=c2\sc3nc(-c4ccco4)nn3c2=O)o1	20.2	8.1	2.7	8.7	-13.7	-5.3
CC(Nc1ncnc2nc[nH]c12)c1ccccc1 (stereo unspecified)	65.8*	3.9	x	5.1	4.3	x
O=C(c1ccc2c(c1)OCO2)N(c1ccccc1)C1C=CS(=O)(=O)C1 (stereo unspecified)	-5.0	-3.2	9.3	13.4	1.7	-9.3
CCOC(=O)C(C(=O)OCC)c1cc(Br)c2noc3c2c1C(=O)c1ccccc1-3	62.0*	3.8	9.1	31.6	4.3	-11.0	Redox 05 DTT=26.1*;Redox H2O2 1DTT=45.7*
N#Cc1c(N)sc(=S)c2c1CCN(Cc1ccccc1)C2	101.7*	-2.5	x	100.1*	0.9	x	Redox 05 DTT=12.9*;Redox H2O2 1DTT=23.9*;Redox cycler=34.6*
COCCN1C(=O)c2ccccc2C(C(=O)NCc2ccco2)C1c1c[nH]c2ccccc12 (stereo unspecified)	-8.7	3.0	-4.5	10.3	2.5	3.0
O=S1(=O)C=C(SCc2cccc(Cl)c2)Nc2ccccc21	x	x	-4.4	x	x	1.8
Nc1nc2c(s1)CCc1c-2cnn1-c1ccccc1	18.7	0.1	-3.9	51.7*	6.3	2.8	Redox cycler=>50
Nc1c(N2CCCC2)cc(Cl)c2nonc12	4.6	0.1	3.5	71.7*	5.6	-3.0	Redox cycler=>50
Cc1nc2ccccn2c1P(=O)(N1CCCCC1)N1CCCCC1	-1.2	6.3	8.6	-9.1	20.5*	-5.1
COc1ccc(-c2nnn(CC(=O)c3ccc4c(c3)OCCO4)n2)cc1OC	-2.8	20.3*	-11.5	16.4	3.5	15.9
Cc1cc(C)n2c(SCC(=O)N3CCN(S(=O)(=O)c4ccc(Cl)cc4)CC3)nnc2n1	-0.7	6.0	24.0*	56.3*	4.9	-25.9	Redox cycler=>50
CCCSc1nnc(NC(=O)c2sc3nc(-c4cccs4)ccc3c2N)s1	20.5	13.1	5.1	52.7*	-6.1	-7.4	Redox cycler=>50
Cc1nc2ccc(S(=O)(=O)NCC(=O)NCc3ccc4c(c3)OCO4)cc2s1	2.5	-0.1	27.2*	7.1	-16.4	-26.8
CN(CC(=O)NC1CCCc2ccccc21)S(=O)(=O)c1ccc2c(c1)c(=O)n(C)c(=O)n2C (stereo unspecified)	-1.0	7.5	-7.6	18.0	26.4*	7.0
CNC(=S)NNC(=O)c1cccn(Cc2ccc(Cl)cc2Cl)c1=O	x	x	53.8*	x	x	-52.7
